From PubChem BioAssay (Tox21)
Where “and” joins values, the source holds several entries; their conditions need not be identical. Equal entries are not always repeated. Results filed as inconclusive are left out. Where a call stands in place of a potency, no number is given. Calls of active or inactive are those of the source. Calls follow the shape of the dose curve; as a rule, active = well fitted cell-killing curve with a large enough effect in the repeat runs; inconclusive = weak or mixed curves, or effect the other way; inactive = flat fitted curve, though single readings scatter.

Assay: qHTS RealTime-Glo MT Cell Viability Assay in HEK293 cells - 8 hour (AID 1224887); also: nearly all actives have a fitted effect of over 50% in size
Details: RealTime-Glo luminescence; series mostly up to 76.8 µM
Excerpt: U.S. Tox21 Program National Center for Advancing Translational Sciences [NCATS] NIH Chemical Genomics Center [NCGC] U.S. Environmental Protection Agency [EPA] National Institutes of Environmental Health Sciences [NIEHS] National Toxicology Program [NTP] U.S. Food and Drug Administration [FDA] Tox21 Assay Overview: Measure of cell viability is critical in the cell-base assay. Analysis of cell viability is necessary for the characterization of cell responses to cytotoxic drugs and environmental stress. A RealTime-Glo MT Cell Viability Assay to monitor cell viability in real time of continues cell culture during 40 hours of compound treatment was used to screen Tox21 10K library compounds in Hek293 cells. The RealTime-Glo MT Cell Viability Assay is a nonlytic, homogeneous, bioluminescent method to measure cell viability in real time using a simple, plate-based method. The assay involves adding NanoLuc luciferase and a cell-permeant prosubstrate to cells in culture. Viable cells reduce the proprietary prosubstrate to generate a substrate for NanoLuc luciferase. This substrate diffuses from cells into the surrounding culture medium, where it is rapidly used by the NanoLuc Enzyme to produce a luminescent signal. The signal correlates with the number of viable cells, making the assay well suited for cytotoxicity studies.
Tox21 Assay Protocol Summary: The mixture of Hek293 cell suspension and reagents were dispensed at 600cells/6 ul/well in 1536-well tissue culture treated black solid bottom plates using a Multidrop dispenser. After the assay plates were incubated at a 37 C/5% CO2 incubator for 5 hours, 23 nL of compounds dissolved in DMSO, positive and negative controls was transferred to the assay plate by a pintool work station. The plates were incubated at 37 C for 40 hours. The luminescence intensity were measured at 0h, 8h, 16h, 24h, 32h and 40h time points using ViewLux plate reader during compound treatment.
Potency is read from the fitted curve at half-maximal effect.

Compound	Potency
CC(COc1ccccc1)N(CCCl)Cc1ccccc1 (stereo not given)	inactive
CC1=CC(=O)c2ccccc2C1=O	7.76 µM (active) and 16.9 µM (active)
CNC1(C)C2CCC(C2)C1(C)C (stereo not given)	inactive
CCCCN(CCO)CCCC	inactive
COc1nc(C)nc(Cl)c1NC1=NCCN1	inactive
O=C(O)Cn1cnnn1	inactive
CCC(CO)(CO)COCC(CC)(CO)CO	inactive
C=C(C)C(=O)O	inactive
OCCN1CCNCC1	inactive
Cc1cc(Cc2cc(C)cc(C(C)(C)C)c2O)c(O)c(C(C)(C)C)c1	15.6 µM (active) and 19.5 µM (active)
COC(c1ccccc1)(c1ccccc1)[C@H](Oc1nc(C)cc(C)n1)C(=O)O	inactive
CC(=O)CC(=O)Nc1ccc2[nH]c(=O)[nH]c2c1	inactive
CCc1ccc(C(c2ccc(CC)cc2)C(Cl)Cl)cc1	inactive
Cc1cc(C(C)(C)C)c(O)c(C(C)(C)C)c1	inactive
C=C(C)C1CC=C(C)C(OC(C)=O)C1 (stereo not given)	inactive
Cc1occc(=O)c1OC(=O)C(C)C	inactive
CC(=O)OCC1=C(C(=O)O)N2C(=O)[C@@H](NC(=O)Cc3cccs3)[C@H]2SC1	inactive
NC(N)=NC(=O)Cc1c(Cl)cccc1Cl	inactive
CC(=O)OCCOCCOCCOC(C)=O	inactive
C1COC(NC(C2CC2)C2CC2)=N1	inactive

Compound	Potency
C/C=C/c1ccc(OCC)c(O)c1	inactive
CC(=O)Nc1ccc(C(=O)CCl)cc1	inactive
CC1COC(=O)O1 (stereo not given)	inactive
NCCO	inactive
CC[C@H]1CN2CCc3cc(OC)c(OC)cc3[C@@H]2C[C@@H]1C[C@H]1NCCc2cc(OC)c(OC)cc21	874 nM (active) and 3.38 µM (active)
Cc1cccc([N+](=O)[O-])c1C(=O)O	inactive
COC(=O)[C@H]1[C@H]2C[C@@H]3c4[nH]c5cc(OC)ccc5c4CCN3C[C@H]2C[C@@H](OC(=O)c2cc(OC)c(OC)c(OC)c2)[C@@H]1OC	4.89 µM (active) and 6.34 µM (active) and 9.52 µM (active)
Oc1c(Cl)cc(Cl)c(Cl)c1Cc1c(O)c(Cl)cc(Cl)c1Cl	inactive
Cc1ccnc2c1NC(=O)c1cccnc1N2C1CC1	inactive
Nc1ccc2cc3ccccc3cc2c1	inactive
CCn1cc(C(=O)O)c(=O)c2cc(F)c(N3CCNC(C)C3)c(F)c21 (stereo not given)	inactive
CC(=O)N[C@@H](CS)C(=O)O	inactive
CC(C)(O)CCC(C)(C)O	inactive
OCC(CO)N[C@H]1C[C@](O)(CO)[C@@H](O)[C@H](O)[C@H]1O	inactive
CCOC(=O)C(C)C(C)=O (stereo not given)	inactive
C[N+]1([O-])CCOCC1	inactive
Cc1cccc2n[nH]nc12	inactive
O=Cc1ccc(Cl)cc1	inactive
CC(C)CCOCc1ccccc1	inactive
NCCCCCC(=O)O	inactive
